Screens from PubChem BioAssay.
The entries come from a sample that favours hits as a whole.
Pf Dd2 growth: blocks in vitro growth of P. falciparum Dd2 | P. falciparum Dd2 growth, SYBR Green, 72 h | Potency, µM (titrated, usually from 28.9 µM), actives largely listed as inhibitors | 4.3% of 120,000 active; active = well fitted inhibition curve with a large enough effect; note: nearly all actives have a fitted effect of over 65% in size
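Readout: SYBR Green fluorescence, 485 nm excitation, 535 nm emission, after ~16 h lysis at 37C. Before that, Dd2-infected red cells (2.5% hematocrit) grew 72 h with compound, 29 uM top final concentration.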
Of the large screens only hits and unclear results are named; the others gave an inactive call.

CCOC(=O)c1c(C)n(-c2ccc(OC)cc2)c2ccc(OC(=O)COc3ccccc3)cc12	Pf Dd2 growth 11µM
CCOc1ccc(CN2CCc3nc(Nc4ccc(OC)cc4OC)ncc3C2)cc1	none
CC(=O)Nc1ccc(CN2CCC3(CC2)C(=O)Nc2ccccc23)cc1	none
CN(CC(=O)Nc1cccc(Cl)c1)S(=O)(=O)c1ccc2[nH]c3c(c2c1)CCCC3	none
O=C(Cc1cccc(Cl)c1)N1CCCC(c2nn(-c3ccc(F)cc3)c(=O)[nH]2)C1 (centres undefined)	none
COc1ccc(-c2cc(-c3cccnc3)c3cncn3c2)cc1OC	Pf Dd2 growth 10µM
O=S(=O)(c1cccs1)N1C[C@@H](c2ccc(F)cc2)[C@@H]2[C@H]1C1CCN2CC1	Pf Dd2 growth 5.6µM
CCOc1ccc(C(=O)NC2CCCN(c3cc(-c4ccc(F)cc4)[nH]n3)C2)cc1OCC (centres undefined)	none
CC(CNc1nccc(C2(c3ccccc3Cl)CCNCC2)n1)CN(C)C (centres undefined)	none
FC(F)(F)c1ccccc1-c1cc(-c2cccnc2)c2cncn2c1	none
COc1ncccc1CN1CCC2(CC1)OC(=O)N(Cc1ccccc1C#N)C2(C)c1ccccc1 (centres undefined)	Pf Dd2 growth 4.5µM
COCCNC(=O)[C@@H]1C[C@H](Oc2ccccc2)CN1C(=O)c1cc2ccc(OC)cc2[nH]1	none
COc1ccc(SCCNC(=O)C2NCCc3[nH]cnc32)cc1 (centres undefined)	none
Cc1nc(-c2ccccc2)n(Cc2nc(-c3ccc(Cl)cc3)oc2C)c(=O)c1CCO	none
Cc1nn(C(C)C(=O)NCc2cccc(F)c2)c(=O)c2c1sc1ccccc12 (centres undefined)	none
C[C@]1(CO)[C@H]2Cc3sc(NC(=O)c4c(F)cccc4F)nc3[C@@H](CC(=O)NCCN3CCOCC3)[C@]2(C)CC[C@H]1O	none
Cc1noc(C)c1-c1cc(-c2ccccc2C(F)(F)F)cn2cncc12	Pf Dd2 growth 6.3µM
COc1ccc(Nc2cnc3ccc(N4CCOCC4)nn23)cn1	none
CCOc1cccc(C2c3c(-c4cc(C)ccc4O)n[nH]c3C(=O)N2Cc2ccco2)c1 (centres undefined)	Pf Dd2 growth 10µM
CCOCCCn1c(=N)c(C(=O)NC2CCCC2)cc2c(=O)n3cccc(C)c3nc21	Pf Dd2 growth 2.24µM
CCOc1ccc(-c2cccc(NS(=O)(=O)c3ccc(C)s3)c2)nn1	none
CC(C)(C)C(=O)N1CC[C@@H](CC(=O)O)[C@@H](CCN2CCC[C@H]2C(N)=O)C1	none
CCNC(=O)N[C@H]1CO[C@H]2[C@@H]1OC[C@H]2OC(=O)Nc1cccc(C(F)(F)F)c1	none
COCC(=O)N1CCN2C(=O)N(C3CCCCC3)C[C@H]2C1	none
CCOc1ccccc1CNC(=O)CSc1nnc(C)c2c(C)n(-c3ccccc3)nc12	none
Cc1noc(C)c1C(=O)N1Cc2ccccc2CC2(CCN(C)C2)C1 (centres undefined)	Pf Dd2 growth 10µM
COc1ccc(N2CCN(CCCNC(=O)C3COc4ccc(OC)cc4C3)CC2)cc1 (centres undefined)	none
CCS(=O)(=O)Nc1ccc(C2(C(=O)NCc3ccc4c(c3)OCO4)CCCCC2)cc1	Pf Dd2 growth 11µM
CCc1nnc([C@@H]2CC(F)(F)CN2C(=O)c2ccc3nc[nH]c3c2)o1	none
O=C(c1ccncc1)N1CCCN(Cc2cccnc2)c2ccccc21	none
CC(=O)N(C)CCc1noc(C2CN(C(=O)Cn3c(=O)oc4ccccc43)C2)n1	none
COc1ccc(-c2ccc(NS(=O)(=O)c3ccc(F)c(C(F)(F)F)c3)cc2)nn1	none
COc1ccccc1CC(=O)N[C@@H]1CN(C)C[C@H]1CN(C)C	none
CC(=O)N1CCC(C(=O)N(C)CC2(C)CCOCC2)CC1	none
CCCN(C(=O)c1cc2c(=O)oc3ccc(C)cc3c2s1)c1ccc(OCC)cc1	none
CCOc1ccccc1CN1CCc2nc(N3CCN(c4ccccc4F)CC3)ncc2C1	Pf Dd2 growth 8.9µM
Cc1ccc(-c2cc(-c3cccnc3)c3cncn3c2)cn1	none
O=C(Nc1ccc(-c2nc3cc(NC(=O)c4ccc(F)cc4)ccc3o2)cc1)c1ccc(F)cc1	none
O=C(Nc1ccc2oc(-c3cccc(F)c3)nc2c1)c1ccc2ccccc2c1	Pf Dd2 growth 1µM
COc1cc2c(cc1OC1CCCC1)NC(=O)C21CCN(c2ncc(F)cn2)CC1	none
Cc1ccccc1NC(=O)CSc1nc(-c2ccc(F)cc2)c2cccc(C)c2n1	none
CNC(=O)[C@@H]1CN(C(=O)c2cccc(OC)c2OC)C[C@H]1COC	none
CCOc1ccccc1CNC(=O)Cc1ccc(NC(=O)N2CCCCc3ccccc32)cc1	none
O=C1COCCN1c1cc(-c2cnc3[nH]ccc3c2)cn2cncc12	none
COCCNC(=O)c1coc(COc2ccc3c(c2)C(c2cccc(F)c2)N(C(=O)C(C)C)CC3)n1 (centres undefined)	none
COCC(=O)N[C@H]1CCN2C(=O)c3cc(-c4cc(Cl)ccc4OC)ccc3NC(=O)[C@@H]2C1	none
CCN1c2cc(C(=O)Nc3cc(C)cc(C)c3)ccc2C(=O)N2CCCCC21 (centres undefined)	none
O=c1c2nc(-c3cccc(C(F)(F)F)c3)ccc2ncn1Cc1ccccn1	none
